Results reported in PubChem BioAssay (NCATS).
Records with an inconclusive call do not appear. The source made the active and inactive calls. Unless noted, calls come from the whole dose curve; as a rule, active = well fitted curve in the direction sought with a large enough effect; inconclusive = small, poorly fitted or top-dose-only effect, or another doubt; inactive = no such curve, though single readings can be large; an effect the other way counts as inactive or inconclusive.

Experiments:
[1] = biological target: Lysosomal acid glucosylceramidase (Homo sapiens) (UniProt P04062); assay: Glucocerebrosidase-p2 (AID 348; in the data active = potency below about 10 µM; note: potency is the fitted concentration of half-maximal effect); settings: purified GBA, blue fluorogenic substrate, 40 min
How it was run: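 Normal human glucocerebrosidase (0.2 nM) with blue fluorogenic substrate (80 uM final) in citrate/phosphate pH 5.9 with 10mM sodium taurocholate, 0.01% tween-20; 40 min RT, NaOH/glycine stop; fluorescence Ex 365/Em 440; AC50 from a titration from 0.6 nM upwards.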

[2] = biological target: Cytochrome P450 1A2 (Homo sapiens) (UniProt P05177); assay: p450-cyp1a2 (AID 410; calls by dose curve; note: potency is the fitted concentration of half-maximal effect); settings: recombinant CYP1A2, luciferin-ME demethylation, luminescence; series mostly up to 57 µM
How it was run: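 20nM CYP1A2, 100uM Luciferin-ME (=Km), 100mM KPO4; cpd 10 min RT; +NADPH regen, 60 min RT; stop/detect 20 min; luminescence. Normalized to furafylline 57 uM = full inhibition.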

[3] = biological target: Glucocorticoid receptor (Homo sapiens) (UniProt P04150); assay: GR-GFP Redistribution (AID 450;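 active = compounds whose dose series gives a full or clear partial fitted curve of increased nuclear translocation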; note: potency is the fitted concentration of half-maximal effect); settings: U2OS GR-GFP nuclear translocation, laser cytometry, 2 h
[4] = biological target: Glucocorticoid receptor (Homo sapiens) (UniProt P04150); assay: GR-EFC Redistribution (AID 451; calls by dose curve; note: potency is the fitted concentration of half-maximal effect); settings: CHO-K1 GR-EFC translocation, beta-gal luminescence, 2 h
How it was run: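 Translocation of GR-ED fusion to nuclear EA restores b-gal, read by luminescence after 1 h room-temperature detection. Engineered CHO-K1 biosensor cells, 1,000/well, exposed 2 h at 37 C to titrations up to 46 uM final.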

[5] = biological target: Mitogen-activated protein kinase 10 (Mus musculus) (UniProt Q61831); assay: JNK3 AlphaScreen Assay (AID 530; active = well fitted curve in either direction with a large enough effect, not every such curve was filed as active;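 note: kinase came from lysate of stimulated human HepG2 cells; signal reports phosphorylation of biotinylated GST-cJun 1-79 at Ser73 with 10 µM ATP; % is set by controls: 0 for no effect and ±100 for the full control effect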); settings: JNK3 lysate, c-Jun phosphorylation; series mostly up to 57.1 µM
How it was run: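 Kinase buffer: 20 mM Tris-HCl pH 7.6, 10 mM MgCl2, 1 mM DTT, 0.1 mM Na3VO4, 0.01% Tween-20; ATP 10 uM. Substrate biotin-GST-cJun(1-79), enzyme from activated HepG2 lysates. Detection by Ser73 phospho-antibody AlphaScreen.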

[6] = biological target: 3',5'-cyclic-AMP phosphodiesterase 4B (Homo sapiens) (UniProt Q07343); assay: qHTS Assay for Inhibitors of PDE-IV (AID 607; active = well fitted activation curve with a large enough effect in the main read-out, with a control signal flat, not every such curve was filed as active; note: % of control where 0% means no effect); settings: HEK293 ACTOne CNG channel cells, membrane potential fluorescence; series mostly up to 22.9 µM
How it was run: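 HEK293 ACTOne cells with CNG channel (1000/well), endogenous PDE4; membrane potential dye, compounds up to 22.9 uM final. Fluorescence Ex 535/Em 590; RO 20-1724 (100 uM final) as reference.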

[7] = biological target: Cytochrome P450 3A4 (Homo sapiens) (UniProt P08684); assay: qHTS Assay for Activators of Cytochrome P450 3A4 (AID 885); settings: recombinant CYP3A4, Luciferin-PPXE luminescence, 60 min; series mostly up to 57.1 µM; note: nearly all actives have a fitted effect of over 65% in size
How it was run: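 Human CYP3A4 dealkylates Luciferin-PPXE to luciferin, which luciferase detection converts to light. Substrate was at its KM (25uM), buffer 200mM KPO4, reaction 60 min at RT.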

[8] = qHTS Assay for Lipid Storage Modulators (AID 1519; calls by dose curve); settings: Drosophila S3 cells, BODIPY lipid droplet/cell ratio, laser cytometry, cells loaded with oleic acid; for activity change, negative = inhibition: at 57.5 µM (top of the series)
How it was run: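 Cells seeded at 5,000 per well were treated with compounds over a concentration series and loaded with oleic acid (400 uM, as added). Lipid droplet fluorescence (488 nm excitation, 500-530 nm channel) was read by laser-scanning cytometry and normalized to 20 uM Triacsin C.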

[9] = biological target: Dual specificity protein kinase CLK4 (Homo sapiens) (UniProt Q9HAZ1); assay: qHTS Assay for Inhibitors of CDC-like Kinase 4 (Kinase-Glo Assay) (AID 1770); settings: recombinant Clk4, Kinase-Glo ATP depletion luminescence; series mostly up to 66.7 µM; note: % is set by controls: 0 for no effect and ±100 for the full control effect; nearly all actives have a fitted effect of over 65% in size
How it was run: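 Substrate mix (RS peptide 100 uM, ATP 1 uM) dispensed, compound pinned in, then Clk4 added to 25 nM final. Incubated 4.5 h at RT; Kinase-Glo reagent added, luminescence read after 5 min.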

[10] = biological target: Dual specificity protein kinase CLK4 (Homo sapiens) (UniProt Q9HAZ1); assay: qHTS Assay for Inhibitors of CDC-like Kinase 4 (ADP-Glo Assay) (AID 1771); settings: recombinant CLK4, ADP-Glo luminescence; series mostly up to 80 µM; note: % is set by controls: 0 for no effect and ±100 for the full control effect; nearly all actives have a fitted effect of over 70% in size
How it was run: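 25 nM Clk4, 100 uM RS peptide, 1 uM ATP (final); 2 mM MgCl2, 0.5 mM EGTA, 2.5 mM DTT, 0.01% Triton X-100; 1 hr RT. ADP-Glo readout: ATP depletion 45 min, conversion/luciferase 30 min, luminescence.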

[11] = biological target: Dual specificity protein kinase CLK4 (Homo sapiens) (UniProt Q9HAZ1); assay: qHTS Assay for Inhibitors of CDC-like Kinase 4 (ADP-FP Assay) (AID 1795); settings: Transcreener ADP fluorescence polarization; series mostly up to 50 µM;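 note: recombinant human CLK4 phosphorylating RS repeat peptide at 1 µM ATP; % is set by controls: 0 for no effect and ±100 for the full control effect; nearly all actives have a fitted effect of over 60% in size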
How it was run: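 Clk4 6.25 nM; RS peptide 100 uM; ATP 1 uM; 25 mM Tris pH 7.5, 10 mM MgCl2; 1 h reaction. ADP detected via antibody/orange tracer FP displacement; TG003 positive control.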

[12] = biological target: Ubiquitin carboxyl-terminal hydrolase 1 (Homo sapiens) (UniProt O94782); assay: Inhibitors of USP1/UAF1: Pilot qHTS (AID 504865); settings: purified USP1/UAF1, Ub-rhodamine cleavage fluorescence; series mostly up to 54.9 µM;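 note: rhodamine fluorescence freed from ubiquitin-rhodamine substrate followed over time; top concentration of the series differs between compounds; % is set by controls: 0 for no effect and ±100 for the full control effect; nearly all actives have a fitted effect of over 35% in size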
How it was run: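 In 50mM HEPES pH 7.8 containing 0.5mM EDTA, 1mM TCEP, 0.1 mg/ml BSA and 0.01% Tween-20, 1nM USP1/UAF1 is exposed to compound for 15 min, then Ub-Rho (150nM final) is added and fluorescence is read over time.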

[13] = Counterscreen qHTS for small molecule stabilizers of the endoplasmic reticulum resident proteome: GLuc-NoTag assay (AID 1508627); settings: Gaussia luciferase NoTag secretion counterscreen, luminescence, thapsigargin 100 nM for final 4 h; series mostly up to 76.4 µM;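 note: SH-SY5Y cells given compound then 100 nM thapsigargin to empty ER calcium; 0% = thapsigargin alone and -100% = DMSO vehicle control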
How it was run: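 Counterscreen line: SH-SY5Y-GLuc-NoTag cells, treated with compound 19 hr before a 4 hr, 100 nM thapsigargin calcium depletion. Secreted Gaussia luciferase in the medium was measured by luminescence after coelenterazine was added (0.07x final), with cells unlysed.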

[14] = AP1 Signaling Pathway (AID 357; active = well fitted curve in either direction with a large enough effect, not every such curve was filed as active; note: % is set by controls: 0 for no effect and ±100 for the full control effect); settings: ME-180 AP-1-bla reporter, EGF-induced, beta-lactamase ratio, 5 h; at 7.69 µM (top of the series) unless noted
How it was run: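 Titration-series screen for positive or negative modulators of EC50 EGF-induced signaling in ME-180 cells carrying an AP-1-driven beta-lactamase reporter. After 5 hours at 37 degrees Celsius, CCF4 460nm/530nm emission ratio gave %Activity; AC50 values derived.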

[15] = NFAT Signaling Pathway (AID 444; active = well fitted curve in either direction with a large enough effect, not every such curve was filed as active;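 note: carbachol stimulus at about its EC50 of 1 µM final; % is set by controls: 0 for no effect and ±100 for the full control effect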); settings: Jurkat NFAT-bla M1, carbachol, beta-lactamase ratio, 5 h; at 7.69 µM (top of the series) unless noted
How it was run: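 Read-out: CCF4 FRET ratio (460 nm/530 nm) after 1 h RT dye loading, used for %activity and AC50 from titration series. Cells: Jurkat NFAT-β-lactamase/M1 line, treated with compound plus 1 uM carbachol for 5 h, 37 °C.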

[16] = Stat Signaling Pathway (AID 446; active = well fitted curve in either direction with a large enough effect, not every such curve was filed as active;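 note: ME-180 cervical cancer cells given 40 pM IL-6 alongside compound; SIE-controlled beta-lactamase reporter measured as 460/530 nm FRET emission ratio; % is set by controls: 0 for no effect and ±100 for the full control effect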); settings: ME-180 (cervical carcinoma) SIE beta-lactamase reporter, IL-6 stimulated, 5 h; at 7.69 µM (top of the series) unless noted
How it was run: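 Normalization used AC90 stimulation (300 pM IL-6) and AC90 inhibition (125 nM pan-JAK inhibitor at 40 pM IL-6). The underlying signal is SIE-driven beta-lactamase in ME-180 cells after 5 h IL-6 exposure with compound.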

[17] = Confirmatory qHTS for small molecule stabilizers of the endoplasmic reticulum resident proteome: Secreted ER Calcium Modulated Protein (SERCaMP) assay (AID 1508628); settings: SERCaMP secreted luciferase ER calcium/proteostasis reporter; series mostly up to 76.3 µM; note: nearly all actives have a fitted effect of over 40% in size; note: potency is the fitted concentration of half-maximal effect
How it was run: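 GLuc-SERCaMP-expressing SH-SY5Y cells, pretreated 16 h with compound, are challenged with thapsigargin to empty ER calcium stores; after 4 h, coelenterazine is added directly to the medium and luminescence is imaged.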

[18] = Cell Viability qHTS for small molecule stabilizers of the endoplasmic reticulum resident proteome (AID 1508629); settings: cell viability counter-screen, 100 nM thapsigargin for final 4 h
[19] = Confirmation and Secondary Assay for Modulators of Hemoglobin Beta Chain Splicing at IVS2 654 locus (AID 910); settings: HeLa EGFP-654 splicing reporter, GFP fluorescence, 48 h; series mostly up to 38.3 µM;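 note: HeLa cells stably carrying EGFP split by mutant beta-globin IVS2-654 intron; per-well total GFP intensity by laser scanning cytometry after 2-day treatment; % of control where 0% means no effect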
How it was run: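 Readout: per-well total peak green fluorescence (488 nm ex, 500–520 nm em) from objects 5–250 µm, reflecting correct splicing of an EGFP-654 reporter. Compounds were applied for 2 days at 37 °C to overnight-plated HeLa EGFP-654 cells; controls were DMSO and 500 nM IVS2-654 PNA.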

[20] = measured here: cell count channel max response
[21] = measured here: lipid channel max response

Glucocorticoid receptor (Homo sapiens), sequence (P04150 whole entry, looked up, the tested form may be a part): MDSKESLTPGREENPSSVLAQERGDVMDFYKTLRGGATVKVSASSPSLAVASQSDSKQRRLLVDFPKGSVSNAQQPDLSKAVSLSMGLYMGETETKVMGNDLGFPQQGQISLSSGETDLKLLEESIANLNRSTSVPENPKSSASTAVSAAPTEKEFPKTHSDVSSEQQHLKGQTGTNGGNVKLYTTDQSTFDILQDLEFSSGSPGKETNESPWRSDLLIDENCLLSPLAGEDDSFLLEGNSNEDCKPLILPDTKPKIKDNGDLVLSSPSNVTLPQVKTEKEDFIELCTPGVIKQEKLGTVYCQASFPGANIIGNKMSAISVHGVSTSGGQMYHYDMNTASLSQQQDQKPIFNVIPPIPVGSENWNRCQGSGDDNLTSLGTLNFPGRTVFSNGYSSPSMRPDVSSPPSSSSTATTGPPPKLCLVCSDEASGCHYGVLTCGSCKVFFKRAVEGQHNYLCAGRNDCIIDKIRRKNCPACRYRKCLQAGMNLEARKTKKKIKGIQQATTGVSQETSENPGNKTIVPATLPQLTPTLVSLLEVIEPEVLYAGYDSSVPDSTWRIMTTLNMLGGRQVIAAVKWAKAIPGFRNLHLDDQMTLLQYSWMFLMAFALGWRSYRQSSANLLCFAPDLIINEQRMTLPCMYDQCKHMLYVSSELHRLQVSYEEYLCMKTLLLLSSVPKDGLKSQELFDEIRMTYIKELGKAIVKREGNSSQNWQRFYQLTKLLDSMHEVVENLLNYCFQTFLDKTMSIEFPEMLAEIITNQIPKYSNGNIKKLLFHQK
3',5'-cyclic-AMP phosphodiesterase 4B (Homo sapiens), sequence (Q07343 whole entry, looked up): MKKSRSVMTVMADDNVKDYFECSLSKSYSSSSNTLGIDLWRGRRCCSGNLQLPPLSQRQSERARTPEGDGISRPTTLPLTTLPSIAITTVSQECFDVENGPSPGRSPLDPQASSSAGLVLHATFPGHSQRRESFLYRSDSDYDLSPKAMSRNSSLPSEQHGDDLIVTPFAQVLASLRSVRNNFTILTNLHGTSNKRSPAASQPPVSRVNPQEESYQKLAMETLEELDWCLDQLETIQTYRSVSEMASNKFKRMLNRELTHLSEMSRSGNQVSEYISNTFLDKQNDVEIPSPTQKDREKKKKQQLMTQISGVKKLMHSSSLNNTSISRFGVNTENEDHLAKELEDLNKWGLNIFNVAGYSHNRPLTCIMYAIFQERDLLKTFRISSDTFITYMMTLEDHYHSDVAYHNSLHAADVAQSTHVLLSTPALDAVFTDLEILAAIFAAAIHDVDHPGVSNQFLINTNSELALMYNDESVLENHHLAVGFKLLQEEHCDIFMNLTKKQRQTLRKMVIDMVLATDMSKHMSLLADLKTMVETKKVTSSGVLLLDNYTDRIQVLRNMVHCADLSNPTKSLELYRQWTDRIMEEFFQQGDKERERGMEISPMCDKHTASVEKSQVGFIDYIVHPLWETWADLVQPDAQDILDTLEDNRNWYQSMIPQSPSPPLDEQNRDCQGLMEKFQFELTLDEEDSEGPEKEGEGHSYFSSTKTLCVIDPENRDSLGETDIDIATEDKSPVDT
Dual specificity protein kinase CLK4 (Homo sapiens), sequence (Q9HAZ1 whole entry, looked up): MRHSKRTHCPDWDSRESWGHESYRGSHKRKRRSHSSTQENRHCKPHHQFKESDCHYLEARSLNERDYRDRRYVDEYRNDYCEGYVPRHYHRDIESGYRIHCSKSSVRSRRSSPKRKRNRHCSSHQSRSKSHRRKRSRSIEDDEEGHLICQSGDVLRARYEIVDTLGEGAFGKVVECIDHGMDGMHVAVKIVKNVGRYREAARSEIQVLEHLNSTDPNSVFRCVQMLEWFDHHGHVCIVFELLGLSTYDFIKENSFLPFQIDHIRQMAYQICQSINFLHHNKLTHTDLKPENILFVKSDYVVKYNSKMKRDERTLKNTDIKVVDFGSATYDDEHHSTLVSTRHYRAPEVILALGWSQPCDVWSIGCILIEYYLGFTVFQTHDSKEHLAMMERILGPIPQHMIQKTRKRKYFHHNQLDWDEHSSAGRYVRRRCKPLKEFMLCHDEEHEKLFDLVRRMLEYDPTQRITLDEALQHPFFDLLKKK
Lysosomal acid glucosylceramidase (Homo sapiens), sequence (P04062 whole entry, looked up): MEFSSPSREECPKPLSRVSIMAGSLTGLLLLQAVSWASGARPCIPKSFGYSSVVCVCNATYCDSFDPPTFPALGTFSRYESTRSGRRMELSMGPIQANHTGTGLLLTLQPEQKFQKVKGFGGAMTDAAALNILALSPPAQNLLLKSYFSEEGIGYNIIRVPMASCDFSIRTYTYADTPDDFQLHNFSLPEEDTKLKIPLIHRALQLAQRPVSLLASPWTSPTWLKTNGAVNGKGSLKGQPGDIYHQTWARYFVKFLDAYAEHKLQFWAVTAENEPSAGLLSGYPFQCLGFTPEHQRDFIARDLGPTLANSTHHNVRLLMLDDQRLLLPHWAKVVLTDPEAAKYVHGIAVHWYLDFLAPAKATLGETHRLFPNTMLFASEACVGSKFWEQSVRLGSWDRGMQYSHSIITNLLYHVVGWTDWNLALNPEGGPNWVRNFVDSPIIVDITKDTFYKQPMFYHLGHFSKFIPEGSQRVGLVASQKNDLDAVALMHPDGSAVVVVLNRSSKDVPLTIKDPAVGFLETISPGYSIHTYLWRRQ
Ubiquitin carboxyl-terminal hydrolase 1 (Homo sapiens), sequence (O94782 whole entry, looked up): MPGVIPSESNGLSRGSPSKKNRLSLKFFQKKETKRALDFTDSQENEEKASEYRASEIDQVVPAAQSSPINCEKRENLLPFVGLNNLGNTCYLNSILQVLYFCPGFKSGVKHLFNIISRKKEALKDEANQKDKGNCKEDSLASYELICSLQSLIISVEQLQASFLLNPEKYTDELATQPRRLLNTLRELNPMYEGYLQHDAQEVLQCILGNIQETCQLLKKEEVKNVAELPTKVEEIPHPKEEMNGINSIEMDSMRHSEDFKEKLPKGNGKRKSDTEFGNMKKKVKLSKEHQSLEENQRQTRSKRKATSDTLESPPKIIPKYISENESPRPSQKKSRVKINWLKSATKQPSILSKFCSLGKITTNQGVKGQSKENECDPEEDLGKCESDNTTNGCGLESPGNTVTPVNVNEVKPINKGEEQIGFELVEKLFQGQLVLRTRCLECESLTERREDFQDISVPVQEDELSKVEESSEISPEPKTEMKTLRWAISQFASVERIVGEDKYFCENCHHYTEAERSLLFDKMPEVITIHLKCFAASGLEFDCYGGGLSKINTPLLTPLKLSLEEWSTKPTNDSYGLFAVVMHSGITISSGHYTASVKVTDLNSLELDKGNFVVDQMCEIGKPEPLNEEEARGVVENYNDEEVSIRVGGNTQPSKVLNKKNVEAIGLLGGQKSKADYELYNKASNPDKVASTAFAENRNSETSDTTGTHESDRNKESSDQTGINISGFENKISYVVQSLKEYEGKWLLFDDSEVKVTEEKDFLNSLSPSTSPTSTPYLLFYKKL
Cytochrome P450 1A2 (Homo sapiens), sequence (P05177 whole entry, looked up): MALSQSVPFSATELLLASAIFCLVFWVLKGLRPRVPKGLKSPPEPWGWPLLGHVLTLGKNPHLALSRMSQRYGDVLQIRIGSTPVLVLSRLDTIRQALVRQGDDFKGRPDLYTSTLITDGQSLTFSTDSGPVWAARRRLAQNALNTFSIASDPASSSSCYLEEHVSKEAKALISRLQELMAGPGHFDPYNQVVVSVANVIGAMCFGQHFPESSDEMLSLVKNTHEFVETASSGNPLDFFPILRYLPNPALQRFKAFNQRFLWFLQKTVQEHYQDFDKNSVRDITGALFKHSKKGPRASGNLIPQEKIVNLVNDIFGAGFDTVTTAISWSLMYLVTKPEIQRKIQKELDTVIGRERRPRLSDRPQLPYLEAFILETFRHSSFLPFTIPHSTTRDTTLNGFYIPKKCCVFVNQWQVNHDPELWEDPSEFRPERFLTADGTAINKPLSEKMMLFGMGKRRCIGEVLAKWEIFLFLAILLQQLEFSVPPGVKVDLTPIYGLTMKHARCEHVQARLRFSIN
Cytochrome P450 3A4 (Homo sapiens), sequence (P08684 whole entry, looked up): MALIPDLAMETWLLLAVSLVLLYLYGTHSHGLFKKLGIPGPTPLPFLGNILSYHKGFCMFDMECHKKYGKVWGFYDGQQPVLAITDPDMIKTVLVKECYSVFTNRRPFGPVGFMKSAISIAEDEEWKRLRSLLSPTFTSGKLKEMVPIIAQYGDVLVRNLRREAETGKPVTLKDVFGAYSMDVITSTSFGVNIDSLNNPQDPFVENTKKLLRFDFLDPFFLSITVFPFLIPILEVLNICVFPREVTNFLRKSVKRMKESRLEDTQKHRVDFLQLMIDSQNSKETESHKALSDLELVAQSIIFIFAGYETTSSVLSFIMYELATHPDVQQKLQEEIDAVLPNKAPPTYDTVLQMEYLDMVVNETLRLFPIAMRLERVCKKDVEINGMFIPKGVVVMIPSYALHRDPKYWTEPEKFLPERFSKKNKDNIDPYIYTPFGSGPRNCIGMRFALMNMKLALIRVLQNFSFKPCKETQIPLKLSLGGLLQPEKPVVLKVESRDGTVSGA

CN1CCN(c2ncc3nc(-c4cccs4)c(=O)n(-c4ccccc4)c3n2)CC1
Potency [1]: > 11.4 µM (inactive) | Potency [2]: 3.16 µM (active) | Potency [3]: > 9.22 µM (inactive) | Potency [4]: > 46 µM (inactive) | outcome [5]: inactive | Potency [6]: inactive | Potency [7]: inactive | activity change, negative = inhibition [8]: -0.619% (inactive) | max response [8, 20]: 22.3% | max response [8, 21]: 18.9% | Potency [9]: inactive | Potency [10]: inactive | Potency [11]: inactive | Potency [12]: inactive | Potency [13]: inactive

COCCn1c(=O)c(-c2ccc(Cl)cc2)nc2cnc(OC)nc21
Potency [1]: > 11.4 µM (inactive) | activity change, negative = inhibition [14]: 5.96% (inactive) | Potency [2]: 0.398 µM (active) | activity change, negative = inhibition [15]: 0.766% (inactive) | activity, negative = inhibition [16]: -10.9% (inactive) | Potency [3]: > 9.22 µM (inactive) | Potency [4]: > 46 µM (inactive) | outcome [5]: inactive | Potency [6]: inactive | Potency [7]: inactive | Potency [13]: inactive | Potency [17]: inactive

COCCn1c(=O)c(CCc2ccccc2)nc2cnc(N3CCN(C)CC3)nc21
Potency [1]: > 11.4 µM (inactive) | activity change, negative = inhibition [14]: 2.87% (inactive) | activity change, negative = inhibition [15]: -7.4% (inactive) | activity, negative = inhibition [16]: -8.57% (inactive) | Potency [3]: > 9.22 µM (inactive) | Potency [4]: > 46 µM (inactive) | outcome [5]: inactive | Potency [6]: inactive | activity change, negative = inhibition [8]: 5.96% (inactive) | max response [8, 20]: -2.68% | max response [8, 21]: 4.85% | Potency [13]: inactive | max response [18]: 0.276% (inactive)

COc1cccc(CN2CCN(C(=O)c3ccc(-c4ccccc4)cc3)CC2)c1OC
Potency [13]: inactive | max response [18]: 10.7% (inactive)

FC(F)(F)c1ccccc1-c1nc(N2CCNCC2)c2ccccc2n1
Potency [1]: > 11.4 µM (inactive) | activity change, negative = inhibition [14]: 6.77% (inactive) | Potency [2]: 10 µM (active) | activity, negative = inhibition [16]: 11.2% (inactive) | Potency [3]: > 46 µM (inactive) | Potency [4]: > 46 µM (inactive) | outcome [5]: inactive | Potency [6]: inactive | outcome [19]: inactive | activity change, negative = inhibition [8]: 7.02% (inactive) | max response [8, 20]: 13.7% | max response [8, 21]: 21.9% | Potency [12]: inactive | Potency [17]: 20 µM (active)

COc1ccc(-c2nc3cnc(N4CCN(C)CC4)nc3n(Cc3cccc(OC)c3)c2=O)cc1
Potency [1]: > 11.4 µM (inactive) | Potency [3]: > 9.22 µM (inactive) | Potency [6]: inactive | activity change, negative = inhibition [8]: -2.59% (inactive) | max response [8, 20]: 8.4% | max response [8, 21]: 2.85% | Potency [9]: inactive | Potency [10]: inactive | Potency [11]: inactive | Potency [12]: inactive | Potency [17]: inactive
